In PubChem BioAssay (NCATS):
Records with an inconclusive call do not appear. The source made the active and inactive calls. Unless noted, calls follow the shape of the dose curve; as a rule, active = well fitted curve in the direction sought with a large enough effect; inconclusive = small, poorly fitted or top-dose-only effect, or another doubt; inactive = no such curve, though single readings can be large; an effect the other way counts as inactive or inconclusive.

Columns and labels:
[1] = Cytometry Cell-Based qHTS for Inhibitors of the mTORC1 Signaling Pathway in MEF cells (AID 2668);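 also: Tsc2-/- p53-/- mouse embryonic fibroblasts stably re-expressing wild-type Tsc2; percent cells positive for phospho-rpS6 Ser235/236 relative to propidium iodide stain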
In short: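 MEFs (Tsc2-/-, p53-/- stably expressing WT Tsc2) treated 24 h at 37 degree Celsius, fixed, stained with Alexa-488 anti-phospho-rpS6 Ser235/236 and propidium iodide; Acumen laser scanning. Reported as % positive cells, phospho-S6 normalized to PI.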

[2] = Validation screen for inhibitors of Lassa infection (AID 463096; calls by dose curve)
[3] = Validation screen for small molecules that induce DNA re-replication in MCF 10A normal breast cells (AID 463097); also: nearly all actives have a fitted effect of over 60% in size
In short: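 MCF 10A cells exposed to compound 48 hr at 37 C, 5% CO2, then Hoechst-stained 40 min. Laser-scanning imaging of nuclear DNA content (405 nm ex, 500-530 nm em); re-replication scored as rise in nuclei with elevated fluorescence intensity.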

[4] = target: Tumor susceptibility gene 101 protein (Homo sapiens) (UniProt Q99816); assay: qHTS Validation Assay for Iinhibitors of HIV-1 Budding by Blocking the Interaction of PTAP/TSG101 (AID 485342; calls by dose curve)
In short: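 Tsg101 binding domain (10 uM) with FITC-labeled PTAP peptide (50 nM) in HEPES pH 7.5 buffer, 20 min at r.t. with compounds. Binding measured by fluorescence polarization.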

[5] = qHTS Validation Assay to Find Inhibitors of Chronic Active B-Cell Receptor Signaling (AID 485345; active = well fitted curve in the direction sought with a large enough effect in the main read-out, with a control signal flat, not every such curve was filed as active)
In short: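 Read-out: ratio of filter-corrected green (IkappaBalpha fusion) to red (native) luciferase signal in doxycycline-induced TMD8 cells after 4 h at 37C. Titration spanned 46 uM–3 nM; Data were normalised to basal cells and 10 uM MG-132 wells.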

[6] = target: Beta-2 adrenergic receptor (Homo sapiens) (UniProt P07550); assay: qHTS validation assay of beta-arrestin-biased ligands of beta2-adrenergic receptor (AID 485366)
In short: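 Tango cells expressing recombinant beta2-AR and beta-arrestin with tTA-driven luciferase, in DMEM with 1% FBS. Compounds were titrated up to 46 microM for 18 hr at 37 degrees C. Luminescence was read 15 min after substrate; curves were fitted and class-assigned.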

[7] = target: ATP-dependent 6-phosphofructokinase (Trypanosoma brucei brucei) (UniProt O15648); assay: qHTS Validation Assay to Find Inhibitors of T. brucei phosphofructokinase (AID 485368); details: T. brucei PFK enzyme assay, qHTS 7-point titration; at 57.5 µM (top of the series)
In short: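 Activity was read as ADP production by luminescence (ADP-Glo) after 45 min at room temperature. The enzyme was 1.25nM PFK in 0.1M TEA pH 8.0 with 0.5 mM F6P, 0.1mM ATP and 5 mM MgCl2. Compounds were titrated up to 57 uM and % activity normalized to no-enzyme and full-enzyme controls.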

[8] = Quantitative high throughput screen for delayed death inhibitors of the malarial parasite plastid, 96 hour incubation (AID 488745); also: nearly all actives have a fitted effect of over 70% in size
In short: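 P. falciparum carrying an integrated firefly luciferase reporter, grown in erythrocytes (2% hematocrit, 0.1% parasitemia final) in RPMI 1640/0.5% Albumax, was exposed to compound for 96 h (two generations) at 37 C, 5% CO2. Luminescence decrease indicated growth inhibition.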

[9] = Quantitative high throughput screen for delayed death inhibitors of the malarial parasite plastid, 48 hour incubation (AID 488752); also: nearly all actives have a fitted effect of over 65% in size
In short: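 Erythrocytes infected with P. falciparum carrying an integrated firefly luciferase reporter (2% hematocrit, 0.1% parasitemia final) were exposed to compounds in RPMI 1640/0.5% Albumax for 48 h at 37 C, 5% CO2. Growth inhibition was scored as reduced luminescence.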

[10] = target: Thioredoxin reductase 1, cytoplasmic (Rattus norvegicus) (UniProt O89049); assay: qHTS Assay for Substrates of Mammalian Selenoprotein Thioredoxin Reductase 1 (TrxR1) (AID 488772);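 also: NADPH fluorescence in the first read after selenite addition and not the 8 min delta; a drop in NADPH fluorescence below the no-compound background marks a TrxR1 substrate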
In short: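 Quantitative HTS in Tris-HCl buffer at pH 7.5 with EDTA and Tween-20, using rat TrxR1, 400 uM NADPH and 400 uM selenite (final). A fall in initial NADPH fluorescence relative to background marked substrate behaviour.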

[11] = target: Flap endonuclease 1 (Homo sapiens) (UniProt P39748); assay: qHTS Validation Assay for the Inhibitors of Human Flap endonuclease 1 (FEN1) (AID 488816)
In short: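 Readings taken at 0 and 15 min after starting the reaction with 50 nM (final) substrate supplied the signal. Compounds had first sat with 10 nM FEN1 reagent for 15 min at room temperature. Values come from Hill-equation concentration-response fits.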

[12] = target: M-phase phosphoprotein 8 (Homo sapiens) (UniProt Q99549); assay: qHTS Validation Assay for Inhibitors for MPP8 Chromodomain Interactions with Methylated Histone Tails (AID 488949); also: top concentration of the series differs between compounds; nearly all actives have a fitted effect of over 55% in size
In short: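 MPP8 (50 nM) was pre-bound to 50 nM biotinylated H3(1-18)K9me3 peptide in PBS pH 7.4 with 0.01% Tween-20. Compounds were then added for 30 min at room temperature, and complex disruption was read by AlphaScreen with streptavidin donor and nickel-chelate acceptor beads.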

[13] = target: Chromobox protein homolog 1 (Homo sapiens) (UniProt P83916); assay: qHTS Validation Assay for Inhibitors of HP1-beta Chromodomain Interactions with Methylated Histone Tails (AID 488953);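 also: loss of AlphaScreen luminescence from HP1-beta binding biotinylated H3K9me3 peptide; nearly all actives have a fitted effect of over 50% in size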
In short: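 HP1-beta (50 nM) was preincubated 30 min at room temperature with biotinylated H3(1-18)K9me3 peptide (50 nM) in PBS pH 7.4, 0.01% Tween-20, then with compounds 30 min. AlphaScreen signal was read after streptavidin donor/nickel chelate acceptor beads (10 ug/mL final).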

[14] = target: Methanococcus maripaludis chaperonin (MmCpn) (UniProt Q6LX38); assay: High-Throughput Screening for Modulators of Cytosolic Chaperonin Activity: MmCpn Primary Screen (AID 488978);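 also: 50 nM MmCpn enzyme hydrolysing 30 µM ATP at 37 °C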
In short: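 MmCpn at 50 nM final was preincubated 5 min at RT with compound. ATP was then added at 30 uM final for 10 min at 37 C. ADP formed was detected by Transcreener HTRF (665/590 nm).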

[15] = target: Transient receptor potential cation channel subfamily V member 1 (Homo sapiens) (UniProt Q8NER1); assay: HTS Assay for Compounds that Act as Enhancers of the Vanilloid Receptor 1 (AID 488979)
In short: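 Calcium influx kinetics via Fluo-8 (480/520 nm) in TRPV1-expressing cells, 2000/well cultured overnight at 35.5C. Compound-alone read 3 min (agonist phase), followed by EC20 capsaicin challenge for 2 min (enhancer phase).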

[16] = target: Thyrotropin receptor (Homo sapiens) (UniProt P16473); assay: qHTS Assay for Antagonists of the Thyroid Stimulating Hormone Receptor (AID 488980)
In short: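 TSHR-transfected HEK293 cells (2000/well) in HEPES-buffered HBSS with 70 uM RO 20-1724 were stimulated with 4 nM TSH (EC80, final) in the presence of compound. cAMP was measured by HTRF competition after lysis and 30 min at RT.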

[17] = target: D(1A) dopamine receptor (Homo sapiens) (UniProt P21728); assay: HTS Assay for Allosteric Agonists of the Human D1 Dopamine Receptor: Primary Screen for Agonists (AID 488981)
In short: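 Calcium flux in an inducible, force-coupled HEK293 Trex D1 line (overnight at 30 C): agonist mode is the 180 s kinetic read after compound; potentiator mode is the following 180 s read after dopamine at EC20.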

[18] = target: DNA polymerase III PolC-type (Bacillus subtilis (strain 168)) (UniProt P13267); assay: qHTS Validation Assay for the Inhibitors of DNA Replication in Gram-Positive Bacteria (AID 485295);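 also: PicoGreen fluorescence of double-stranded DNA made on primed circular M13 template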
In short: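 Reconstituted B. subtilis Pol III holoenzyme (PolC, beta clamp, SSB, primase) preincubated with compound, then M13Gori single-stranded circular template with dNTPs/NTPs added; room temperature reaction. Stopped with EDTA/PicoGreen; dsDNA fluorescence read, EDTA as full-inhibition control.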

[19] = target: Thioredoxin reductase 1, cytoplasmic (Rattus norvegicus) (UniProt O89049); assay: qHTS Assay for Inhibitors of Mammalian Selenoprotein Thioredoxin Reductase 1 (TrxR1) (AID 488773); details: Potency: inhibition;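 also: drop in NADPH fluorescence over an 8 min run after selenite addition; nearly all actives have a fitted effect of over 40% in size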
In short: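 Steps: enzyme (90 nM) plus NADPH (400 uM final), 5 min at ~22 deg C; compound added, 15 min; selenite (400 uM final) added; fluorescence followed for 8 min. Concentration-response curves derived from the normalized delta values.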

[20] = target: Ubiquitin carboxyl-terminal hydrolase 2 (Homo sapiens) (UniProt O75604); assay: qHTS Validation Assay for Inhibitors of Ubiquitin-specific Protease USP2a Using CHOP2 as the Reporter (AID 463106)
In short: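 10nM USP2 core + cpd, 30min RT; add 25nM Ub-CHOP2/25nM substrate; 60min RT; FI 485/531nm. Buffer Tris pH 8.0, CaCl2, BME, CHAPS. Norm. to NEM = 100% inhibition; time-zero read flags fluorescent artifacts.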

Measured: Potency

Chain of ATP-dependent 6-phosphofructokinase (Trypanosoma brucei brucei) (O15648 whole entry, looked up): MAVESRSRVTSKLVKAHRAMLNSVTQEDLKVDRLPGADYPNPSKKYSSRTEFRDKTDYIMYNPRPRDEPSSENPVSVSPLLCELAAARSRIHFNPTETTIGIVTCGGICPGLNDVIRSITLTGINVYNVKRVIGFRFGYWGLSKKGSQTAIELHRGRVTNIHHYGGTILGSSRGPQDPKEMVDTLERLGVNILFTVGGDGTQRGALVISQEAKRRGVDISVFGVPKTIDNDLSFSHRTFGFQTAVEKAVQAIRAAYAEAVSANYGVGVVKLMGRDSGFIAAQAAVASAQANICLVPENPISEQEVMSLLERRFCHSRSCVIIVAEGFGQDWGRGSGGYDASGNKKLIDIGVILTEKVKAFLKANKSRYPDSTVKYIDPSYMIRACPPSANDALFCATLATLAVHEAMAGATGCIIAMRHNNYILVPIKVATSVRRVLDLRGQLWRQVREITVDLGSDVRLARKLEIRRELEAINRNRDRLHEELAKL
Chain of Thioredoxin reductase 1, cytoplasmic (Rattus norvegicus) (O89049 whole entry, looked up): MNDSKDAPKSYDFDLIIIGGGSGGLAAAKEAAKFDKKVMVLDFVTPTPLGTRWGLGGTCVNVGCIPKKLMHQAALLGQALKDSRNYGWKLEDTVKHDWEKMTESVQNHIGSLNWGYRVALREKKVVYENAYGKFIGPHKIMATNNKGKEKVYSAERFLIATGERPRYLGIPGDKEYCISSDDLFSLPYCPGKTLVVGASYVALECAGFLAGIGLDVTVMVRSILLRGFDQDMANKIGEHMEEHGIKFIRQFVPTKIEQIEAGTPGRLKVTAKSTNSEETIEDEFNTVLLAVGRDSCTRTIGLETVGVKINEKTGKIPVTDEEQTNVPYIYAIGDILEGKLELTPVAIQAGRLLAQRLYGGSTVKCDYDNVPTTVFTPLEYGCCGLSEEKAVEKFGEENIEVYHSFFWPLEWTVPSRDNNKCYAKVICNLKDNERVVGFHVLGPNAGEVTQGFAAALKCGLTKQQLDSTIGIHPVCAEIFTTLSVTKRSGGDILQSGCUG
Chain of Flap endonuclease 1 (Homo sapiens) (P39748 whole entry, looked up): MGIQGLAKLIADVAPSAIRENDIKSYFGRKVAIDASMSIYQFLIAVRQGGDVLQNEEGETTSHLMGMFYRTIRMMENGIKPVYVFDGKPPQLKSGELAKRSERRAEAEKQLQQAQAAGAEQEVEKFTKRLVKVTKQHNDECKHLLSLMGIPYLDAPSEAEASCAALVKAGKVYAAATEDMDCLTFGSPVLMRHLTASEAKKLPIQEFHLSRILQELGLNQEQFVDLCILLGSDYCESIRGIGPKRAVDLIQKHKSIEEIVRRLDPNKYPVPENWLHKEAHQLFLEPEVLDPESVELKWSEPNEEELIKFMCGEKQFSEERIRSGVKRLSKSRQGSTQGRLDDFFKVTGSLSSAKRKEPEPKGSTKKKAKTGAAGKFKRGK
Chain of Transient receptor potential cation channel subfamily V member 1 (Homo sapiens) (Q8NER1 whole entry, looked up): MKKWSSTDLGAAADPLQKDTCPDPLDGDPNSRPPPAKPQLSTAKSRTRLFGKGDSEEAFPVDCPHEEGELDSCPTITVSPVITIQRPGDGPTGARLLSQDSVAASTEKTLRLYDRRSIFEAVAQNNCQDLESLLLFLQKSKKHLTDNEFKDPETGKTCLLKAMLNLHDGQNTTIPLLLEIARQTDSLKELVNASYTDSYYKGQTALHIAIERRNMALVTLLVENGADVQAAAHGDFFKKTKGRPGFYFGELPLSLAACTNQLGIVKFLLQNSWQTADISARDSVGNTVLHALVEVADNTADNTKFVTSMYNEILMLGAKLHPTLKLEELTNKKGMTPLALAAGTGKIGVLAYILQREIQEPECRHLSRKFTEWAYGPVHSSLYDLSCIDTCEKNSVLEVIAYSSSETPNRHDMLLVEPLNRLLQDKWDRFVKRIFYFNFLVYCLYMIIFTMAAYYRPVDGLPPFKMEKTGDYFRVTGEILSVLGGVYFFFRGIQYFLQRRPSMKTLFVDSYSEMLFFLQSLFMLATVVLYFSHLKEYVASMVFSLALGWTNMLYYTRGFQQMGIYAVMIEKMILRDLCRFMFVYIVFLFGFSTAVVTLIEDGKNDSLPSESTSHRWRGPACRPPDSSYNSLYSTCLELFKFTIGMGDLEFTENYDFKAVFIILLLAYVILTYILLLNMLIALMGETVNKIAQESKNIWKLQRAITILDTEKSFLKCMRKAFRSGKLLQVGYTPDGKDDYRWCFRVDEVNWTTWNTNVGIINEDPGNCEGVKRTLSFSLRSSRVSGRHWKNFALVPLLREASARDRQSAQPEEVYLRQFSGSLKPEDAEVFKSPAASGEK
Chain of D(1A) dopamine receptor (Homo sapiens) (P21728 whole entry, looked up): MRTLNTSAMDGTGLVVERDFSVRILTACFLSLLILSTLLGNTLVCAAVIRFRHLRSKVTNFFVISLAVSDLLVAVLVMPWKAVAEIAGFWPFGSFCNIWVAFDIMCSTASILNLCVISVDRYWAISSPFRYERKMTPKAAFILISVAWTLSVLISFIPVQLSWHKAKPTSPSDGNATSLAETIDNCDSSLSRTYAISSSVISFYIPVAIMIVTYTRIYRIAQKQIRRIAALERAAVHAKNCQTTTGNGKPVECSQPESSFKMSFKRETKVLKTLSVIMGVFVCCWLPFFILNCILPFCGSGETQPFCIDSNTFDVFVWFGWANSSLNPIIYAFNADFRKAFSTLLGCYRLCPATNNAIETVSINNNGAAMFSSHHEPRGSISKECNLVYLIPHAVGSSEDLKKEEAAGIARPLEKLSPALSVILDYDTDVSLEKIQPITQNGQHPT
Chain of Thyrotropin receptor (Homo sapiens) (P16473 whole entry, looked up): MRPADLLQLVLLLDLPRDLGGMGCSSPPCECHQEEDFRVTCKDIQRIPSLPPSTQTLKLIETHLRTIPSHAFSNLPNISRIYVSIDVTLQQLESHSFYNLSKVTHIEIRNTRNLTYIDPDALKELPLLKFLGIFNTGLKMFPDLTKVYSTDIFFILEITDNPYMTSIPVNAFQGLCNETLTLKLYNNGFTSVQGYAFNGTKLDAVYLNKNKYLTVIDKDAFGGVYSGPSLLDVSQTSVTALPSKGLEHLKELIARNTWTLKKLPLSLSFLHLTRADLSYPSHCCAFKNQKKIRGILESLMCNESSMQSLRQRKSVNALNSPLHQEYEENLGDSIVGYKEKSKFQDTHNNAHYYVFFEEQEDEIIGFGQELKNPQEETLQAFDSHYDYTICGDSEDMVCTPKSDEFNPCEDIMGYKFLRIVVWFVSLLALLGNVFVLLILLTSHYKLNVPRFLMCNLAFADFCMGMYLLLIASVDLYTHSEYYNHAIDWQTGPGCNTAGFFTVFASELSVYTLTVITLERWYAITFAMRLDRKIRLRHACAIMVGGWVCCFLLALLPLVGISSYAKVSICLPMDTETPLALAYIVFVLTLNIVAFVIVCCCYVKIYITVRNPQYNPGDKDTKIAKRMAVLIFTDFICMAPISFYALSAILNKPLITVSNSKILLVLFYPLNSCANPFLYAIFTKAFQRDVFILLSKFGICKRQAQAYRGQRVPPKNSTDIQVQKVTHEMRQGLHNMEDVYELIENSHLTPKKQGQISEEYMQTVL
Chain of Methanococcus maripaludis chaperonin (MmCpn) (Q6LX38 1-543): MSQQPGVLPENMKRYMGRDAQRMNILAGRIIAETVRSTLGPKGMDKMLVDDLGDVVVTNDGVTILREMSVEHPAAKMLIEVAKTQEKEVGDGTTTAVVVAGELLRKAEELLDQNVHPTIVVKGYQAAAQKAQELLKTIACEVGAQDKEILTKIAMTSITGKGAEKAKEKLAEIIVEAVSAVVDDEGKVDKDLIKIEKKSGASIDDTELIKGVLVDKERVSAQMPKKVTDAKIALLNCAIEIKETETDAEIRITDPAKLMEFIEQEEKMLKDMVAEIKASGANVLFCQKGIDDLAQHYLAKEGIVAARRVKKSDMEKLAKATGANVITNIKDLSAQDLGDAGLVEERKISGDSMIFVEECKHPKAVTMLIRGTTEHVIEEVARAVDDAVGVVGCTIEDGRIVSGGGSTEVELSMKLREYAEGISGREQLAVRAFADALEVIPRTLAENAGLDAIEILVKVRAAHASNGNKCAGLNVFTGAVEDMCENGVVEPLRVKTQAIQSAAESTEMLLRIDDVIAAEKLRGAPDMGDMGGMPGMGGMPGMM
Chain of M-phase phosphoprotein 8 (Homo sapiens) (Q99549 whole entry, looked up): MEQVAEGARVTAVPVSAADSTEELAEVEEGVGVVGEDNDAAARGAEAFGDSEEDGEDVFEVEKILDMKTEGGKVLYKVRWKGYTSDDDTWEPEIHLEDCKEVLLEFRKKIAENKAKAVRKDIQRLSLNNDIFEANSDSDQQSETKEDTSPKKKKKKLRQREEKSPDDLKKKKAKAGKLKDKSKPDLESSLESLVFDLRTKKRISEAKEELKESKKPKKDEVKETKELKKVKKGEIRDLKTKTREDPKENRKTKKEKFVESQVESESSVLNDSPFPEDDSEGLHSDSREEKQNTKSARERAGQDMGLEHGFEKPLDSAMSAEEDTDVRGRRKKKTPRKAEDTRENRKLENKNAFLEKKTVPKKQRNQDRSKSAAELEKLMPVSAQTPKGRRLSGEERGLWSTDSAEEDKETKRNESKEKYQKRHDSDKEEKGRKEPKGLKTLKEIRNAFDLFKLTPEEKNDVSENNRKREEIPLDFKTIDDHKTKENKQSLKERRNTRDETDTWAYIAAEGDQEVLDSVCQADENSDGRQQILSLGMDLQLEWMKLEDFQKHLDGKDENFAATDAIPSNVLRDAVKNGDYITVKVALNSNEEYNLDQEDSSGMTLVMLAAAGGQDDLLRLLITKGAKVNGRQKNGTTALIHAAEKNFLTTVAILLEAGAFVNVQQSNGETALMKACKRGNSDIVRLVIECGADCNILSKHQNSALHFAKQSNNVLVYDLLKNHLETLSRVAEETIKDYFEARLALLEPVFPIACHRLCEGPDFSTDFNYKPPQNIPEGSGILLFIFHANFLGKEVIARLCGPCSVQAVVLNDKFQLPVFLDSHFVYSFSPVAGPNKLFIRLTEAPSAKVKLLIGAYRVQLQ
Chain of Chromobox protein homolog 1 (Homo sapiens) (P83916 whole entry, looked up): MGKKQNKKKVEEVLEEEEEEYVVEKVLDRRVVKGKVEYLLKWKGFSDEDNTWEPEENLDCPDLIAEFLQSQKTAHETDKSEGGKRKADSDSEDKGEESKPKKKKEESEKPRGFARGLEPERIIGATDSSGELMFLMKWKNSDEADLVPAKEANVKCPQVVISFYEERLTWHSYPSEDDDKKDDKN

NCCc1c[nH]c2ccc(O)cc12
not listed: [18] | [19] | [20]
inactive: all other assays above

O=C(O)[C@@H]1CCN1
not listed: [18] | [19] | [20]
inactive: all other assays above

O=C(O)CC[N+](=O)[O-]
not listed: [16] | [20]
inactive: all other assays above

CC(Cc1ccc(O)cc1)NCC(O)c1cc(O)cc(O)c1 (stereo not given)
not listed: [6] | [7] | [11] | [18] | [19] | [20]
inactive: all other assays above

NC(=O)CN1CC(O)CC1=O (stereo not given)
not listed: [7] | [11] | [19] | [20]
inactive: all other assays above

c1ccc2sc(C3(N4CCCCC4)CCCCC3)cc2c1
not listed: [7] | [8] | [9] | [18] | [19]
inactive: all other assays above

C=CCN1CC[C@]23CCCCC2[C@H]1Cc1ccc(O)cc13 (stereo not given in full)
not listed: [7] | [19]
inactive: all other assays above
